# Hit rate of the full screen: of about 5,500 compounds, about 2,000 (36%) were called active. Another 18% or so got no clear call; they are omitted. The list shows a part of the results. Values without a mark were called inactive. No stated cut-off is given here; in the data, active means normalized growth mostly below about 0.91 (no sharp cut-off); inconclusive means no clear call, values can overlap the other calls; inactive means mostly above about 0.92.
# Test: chemical genetic growth profiling, strain panel (AID 1159580);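 further: tested at 20 µM; growth read once vehicle control cultures reached saturation at 30 °C; 1 = growth at the plate median or of vehicle wells; lower values mean less growth of the strain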
# Conditions: growth OD
# [1] = S. cerevisiae deletion strains, locus YHR030C, strain SLT2, active compounds read low
# [2] = S. cerevisiae deletion strains, locus YHR079C, strain IRE1, active compounds read low
# [3] = S. cerevisiae deletion strains, locus YJL095W, strain BCK1, active compounds read low
# [4] = S. cerevisiae deletion strains, locus YJR066W, strain TOR1, active compounds read low
# [5] = S. cerevisiae deletion strains, locus YLR113W, strain HOG1, active compounds read low
# [6] = S. cerevisiae deletion strains, locus YNL183C, strain NPR1, active compounds read low
# [7] = S. cerevisiae deletion strains, locus YOR231W, strain MKK1, active compounds read low
# [8] = S. cerevisiae deletion strains, locus YPL256C, strain CLN2, active compounds read low
structure (smiles),measurement,setting,value
COc1ccc(-c2cc(=O)c3c(OC)c(OC)c(OC)cc3o2)cc1OC,normalized growth,[1],1.03
same,normalized growth,[2],1.02
same,normalized growth,[3],0.974
same,normalized growth,[4],0.99
same,normalized growth,[5],0.968
same,normalized growth,[6],0.936
same,normalized growth,[7],1.02
same,normalized growth,[8],1
COc1cc(O)c2c(=O)cc(-c3ccc(O)cc3)oc2c1,normalized growth,"S. cerevisiae deletion strains, locus YBR021W, strain FUR4, active compounds read low",1.02
same,normalized growth,"S. cerevisiae deletion strains, locus YBR229C, strain ROT2, active compounds read low",1
same,normalized growth,"S. cerevisiae deletion strains, locus YCL029C, strain bik1, active compounds read low",1
same,normalized growth,"S. cerevisiae deletion strains, locus YDL035C, strain GPR1, active compounds read low",1
same,normalized growth,"S. cerevisiae deletion strains, locus YDL074C, strain BRE1, active compounds read low",1.01
same,normalized growth,"S. cerevisiae deletion strains, locus YDL101C, strain DUN1, active compounds read low",1.02
same,normalized growth,"S. cerevisiae deletion strains, locus YDL185W, strain tfp1, active compounds read low",1.02
same,normalized growth,"S. cerevisiae deletion strains, locus YDL192W, strain arf1, active compounds read low",1.05
same,normalized growth,"S. cerevisiae deletion strains, locus YDR101C, strain arx1, active compounds read low",1.03
same,normalized growth,"S. cerevisiae deletion strains, locus YDR162C, strain NBP2, active compounds read low",1.06
same,normalized growth,"S. cerevisiae deletion strains, locus YDR318W, strain mcm21, active compounds read low",1.02
same,normalized growth,"S. cerevisiae deletion strains, locus YDR388W, active compounds read low",0.994
same,normalized growth,"S. cerevisiae deletion strains, locus YDR502C, strain sam2, active compounds read low",1
same,normalized growth,"S. cerevisiae deletion strains, locus YEL061C, strain CIN8, active compounds read low",1
same,normalized growth,"S. cerevisiae deletion strains, locus YER110C, active compounds read low",1.02
same,normalized growth,"S. cerevisiae deletion strains, locus YER155C, strain BEM2, active compounds read low",1.04
same,normalized growth,"S. cerevisiae deletion strains, locus YER167W, strain BCK2, active compounds read low",1.02
same,normalized growth,"S. cerevisiae deletion strains, locus YGL078C, strain dbp3, active compounds read low",1.03
same,normalized growth,"S. cerevisiae deletion strains, locus YGL086W, strain mad1, active compounds read low",1
same,normalized growth,"S. cerevisiae deletion strains, locus YGL248W, strain PDE1, active compounds read low",1.02
same,normalized growth,"S. cerevisiae deletion strains, locus YGR135W, strain pre9, active compounds read low",1.04
same,normalized growth,"S. cerevisiae deletion strains, locus YGR252W, strain gcn5, active compounds read low",0.949
same,normalized growth,[1],1.01
same,normalized growth,"S. cerevisiae deletion strains, locus YHR079C, strain IRE1 (second series), active compounds read low",1.01
same,normalized growth,"S. cerevisiae deletion strains, locus YHR094C, strain hxt1, active compounds read low",0.996
same,normalized growth,"S. cerevisiae deletion strains, locus YHR129C, strain ARP1, active compounds read low",1.01
same,normalized growth,"S. cerevisiae deletion strains, locus YHR200W, strain rpn10, active compounds read low",1.07
same,normalized growth,"S. cerevisiae deletion strains, locus YIL066C, strain RNR3, active compounds read low",1.02
same,normalized growth,"S. cerevisiae deletion strains, locus YIL073C, strain SPO22, active compounds read low",1.02
same,normalized growth,"S. cerevisiae deletion strains, locus YIL125W, strain kgd1, active compounds read low",1.02
same,normalized growth,"S. cerevisiae deletion strains, locus YIR030C, strain dcg1, active compounds read low",1.08 [resistant] (active)
same,normalized growth,[3],1.05
same,normalized growth,"S. cerevisiae deletion strains, locus YJL134W, strain LCB3, active compounds read low",0.997
same,normalized growth,"S. cerevisiae deletion strains, locus YJL168C, strain set2, active compounds read low",1
same,normalized growth,"S. cerevisiae deletion strains, locus YJL187C, strain SWE1 (second series), active compounds read low",1.02
same,normalized growth,"S. cerevisiae deletion strains, locus YJR043C, strain POL32, active compounds read low",1
same,normalized growth,"S. cerevisiae deletion strains, locus YJR075W, strain HOC1, active compounds read low",1
same,normalized growth,"S. cerevisiae deletion strains, locus YKL009W, strain mrt4, active compounds read low",0.981
same,normalized growth,"S. cerevisiae deletion strains, locus YKL068W, active compounds read low",1
same,normalized growth,"S. cerevisiae deletion strains, locus YKL085W, strain MDH1 (second series), active compounds read low",0.994
same,normalized growth,"S. cerevisiae deletion strains, locus YKL085W, strain MDH1, active compounds read low",0.994
same,normalized growth,"S. cerevisiae deletion strains, locus YKR001C, strain vps1, active compounds read low",1.01
same,normalized growth,"S. cerevisiae deletion strains, locus YLR039C, strain RIC1, active compounds read low",1.07
same,normalized growth,"S. cerevisiae deletion strains, locus YLR058C, strain SHM2, active compounds read low",1.01
same,normalized growth,"S. cerevisiae deletion strains, locus YLR102C, strain apc9, active compounds read low",1.04
same,normalized growth,"S. cerevisiae deletion strains, locus YLR262C, strain YPT6, active compounds read low",1.07
same,normalized growth,"S. cerevisiae deletion strains, locus YLR268W, strain sec22, active compounds read low",1.01
same,normalized growth,"S. cerevisiae deletion strains, locus YLR330W, strain CHS5, active compounds read low",0.997
same,normalized growth,"S. cerevisiae deletion strains, locus YLR342W, strain FKS1 (second series), active compounds read low",1.01
same,normalized growth,"S. cerevisiae deletion strains, locus YLR371W, strain rom2, active compounds read low",1.03
same,normalized growth,"S. cerevisiae deletion strains, locus YLR418C, strain cdc73, active compounds read low",0.998
same,normalized growth,"S. cerevisiae deletion strains, locus YML016C, strain PPZ1, active compounds read low",0.994
same,normalized growth,"S. cerevisiae deletion strains, locus YML032C, strain rad52, active compounds read low",0.996
same,normalized growth,"S. cerevisiae deletion strains, locus YML124C, strain tub3, active compounds read low",1.02
same,normalized growth,"S. cerevisiae deletion strains, locus YMR078C, strain ctf18, active compounds read low",1.02
same,normalized growth,"S. cerevisiae deletion strains, locus YMR223W, strain ubp8, active compounds read low",1.04
same,normalized growth,"S. cerevisiae deletion strains, locus YMR307W, strain GAS1, active compounds read low",0.907
same,normalized growth,"S. cerevisiae deletion strains, locus YNL067W, strain RPL9B, active compounds read low",1.03
same,normalized growth,"S. cerevisiae deletion strains, locus YNL233W, strain BNI4, active compounds read low",1.02
same,normalized growth,"S. cerevisiae deletion strains, locus YNL250W, strain rad50, active compounds read low",1.02
same,normalized growth,"S. cerevisiae deletion strains, locus YNL271C, strain bni1, active compounds read low",1.04
same,normalized growth,"S. cerevisiae deletion strains, locus YNL298W, strain CLA4, active compounds read low",0.963
same,normalized growth,"S. cerevisiae deletion strains, locus YNL307C, strain MCK1, active compounds read low",0.994
same,normalized growth,"S. cerevisiae deletion strains, locus YNR052C, strain pop2, active compounds read low",1.01
same,normalized growth,"S. cerevisiae deletion strains, locus YOL006C, strain TOP1, active compounds read low",1.04
same,normalized growth,"S. cerevisiae deletion strains, locus YOL012C, strain htz1",0.814
same,normalized growth,"S. cerevisiae deletion strains, locus YOL147C, strain pex11, active compounds read low",1.02
same,normalized growth,"S. cerevisiae deletion strains, locus YOR061W, strain CKA2, active compounds read low",1
same,normalized growth,"S. cerevisiae deletion strains, locus YOR069W, strain VPS5, active compounds read low",0.999
same,normalized growth,"S. cerevisiae deletion strains, locus YOR136W, strain idh2, active compounds read low",0.993
same,normalized growth,"S. cerevisiae deletion strains, locus YOR144C, strain elg1, active compounds read low",1.04
same,normalized growth,"S. cerevisiae deletion strains, locus YOR184W, strain ser1, active compounds read low",1.07
same,normalized growth,"S. cerevisiae deletion strains, locus YOR316C, strain cot1, active compounds read low",1.02
same,normalized growth,"S. cerevisiae deletion strains, locus YPL055C, strain LGE1, active compounds read low",1.02
same,normalized growth,"S. cerevisiae deletion strains, locus YPR119W, strain clb2, active compounds read low",1.01
same,normalized growth,"S. cerevisiae deletion strains, locus YPR141C, strain kar3, active compounds read low",1.08
same,normalized growth,"S. cerevisiae deletion strains, locus YPR163C, strain tif3, active compounds read low",0.996
same,normalized growth,"S. cerevisiae deletion strains, locus YPR167C, strain met16, active compounds read low",1.02
same,normalized growth,"S. cerevisiae deletion strains, strain wtn01, active compounds read low",1.02
same,normalized growth,"S. cerevisiae strains, strain wild type, active compounds read low",1.01
COc1ccc(-c2cc(=O)c3c(O)cc(OC)cc3o2)cc1,normalized growth,[1],0.924
same,normalized growth,[2],0.925
same,normalized growth,[3],0.931
same,normalized growth,[4],0.874
same,normalized growth,[5],0.905
same,normalized growth,[6],0.887
same,normalized growth,[7],0.919
same,normalized growth,[8],0.94

# Reference: PubChem BioAssay AID1159580 (chemical genetic matrix, 2015)
